Measured values as given in publication PMC4552634, “A New Set of Chemical Starting Points with Plasmodium falciparum Transmission-Blocking Potential for Antimalarial Drug Discovery” (PLoS ONE, 2015).
About 3,200 (25%) of roughly 13,000 compounds showed an effect of 50% or more. The list shows a part of the results.

tested on: P. falciparum stage V gametocytes; design: BacTiter-Glo ATP luminescence viability of purified stage V gametocytes in 384-well plates, per cent inhibition versus DMSO; conditions: 48 h, 5 µM; inhibitor

Row | Compound | % Inhibition
1 | CCCNCc1ccc(-c2ccc(CN(CCOC)C(=O)c3nn(-c4ccccc4)nc3C)cc2)nc1 [TCMDC-141549] | 77.73%
2 | COc1ccc(-c2cnc3[nH]cc(-c4ccncc4)c3c2)cc1OC [TCMDC-135853] | 140.3%
3 | CN(C)CCCOc1cccc(CCNCc2cccc(Oc3ccc(Cl)cc3)c2)c1 [TCMDC-140091] | 58.44%
4 | O=c1c2sc(-c3ccc(Cl)cc3)cc2ncn1Cc1ccc(OCCN2CCCC2)c2ccccc12 [TCMDC-135387] | 24.51%
5 | O=C(c1cnn(-c2ccccc2)c1C(F)(F)F)N1CCN(c2ccnc3cc(Cl)ccc23)CC1 [TCMDC-123790] | -13.06%
6 | O=C(Cc1c[nH]cn1)Nc1ccc(-c2ccc(-c3nc4cc(C(F)(F)F)ccc4[nH]3)s2)cc1 [TCMDC-136944] | -5.397%
7 | CN(C)C(C)(C)CN(Cc1ccc(-c2ccc(C(F)(F)F)cc2)cc1)C(=O)Cn1c(CCc2cccc(F)c2F)nc(=O)c2ccccc21 [TCMDC-141050] | 88.12%
8 | O=C(Nc1ccccc1)c1nn(CCCN2CCC(N3CCCC3)CC2)cc1-c1ccc(Cl)c(Cl)c1 [TCMDC-141727] | 76.09%
9 | CCCCc1ccc(-c2ccc3[nH]c(C)c(Br)c(=O)c3c2)cc1 [TCMDC-135463] | 34.89%
10 | COc1cc2c(c(OC)c1[N+](=O)[O-])C=CC1(O2)N(C)c2ccc([N+](=O)[O-])cc2C1(C)C (stereo not drawn) [TCMDC-124133] | 52.65%
11 | Cc1cc2c(NC(=O)NC3CCN(Cc4ccc(Cl)c(Cl)c4)CC3)cccc2cn1 [TCMDC-141771] | 11.02%
12 | Cn1cccc1C(=O)C(=O)Nc1cccc(-c2ccc(-c3nc4ccc(C(F)(F)F)cc4[nH]3)cc2)c1 [TCMDC-136910] | 0.09328%
13 | Cc1cccc2[nH]c(-c3cccc(-c4ccc(NC(=O)Nc5ccc(Cl)cc5)cc4)c3)nc12 [TCMDC-133177] | 12.12%
14 | Cc1cc(NC(c2ccc(Cl)cc2)c2ccc3cccnc3c2O)no1 (stereo not shown) [TCMDC-123828] | 23.63%
15 | CN1CCC(N(Cc2ccc(-c3ccc(Cl)cc3)cc2)C(=O)Cn2c(CCc3cccc(F)c3F)cc(=O)c3ccccc32)CC1 [TCMDC-141357] | 111.3%
16 | O=C(CC(c1ccccc1)c1ccccc1O)N1CCOCC1 (stereo not drawn) [TCMDC-125747] | -30.1%
17 | CC(Nc1ccc2c(c1)CCC2)C(=O)Nc1cc(C(F)(F)F)ccc1N1CCOCC1 (stereo not drawn) [TCMDC-124858] | 33.49%
18 | COc1cc(CNc2ncc(-c3ccsc3)c(-c3nccs3)n2)cc(OC)c1 [TCMDC-124844] | 31.51%
19 | Cc1ccc(NC(=O)Nc2ccccc2)cc1-c1ccc(C(=O)Nc2ccncc2)cc1 [TCMDC-133701] | -4.063%
20 | CN(C)CCOc1ccc(-n2c(-c3nonc3N)nc3cncc(-c4ccc(F)cc4)c32)cc1 [TCMDC-134178] | -7.095%
21 | Cc1cccc2[nH]c(-c3cccc(-c4cccc(NC(=O)Nc5ccc(F)c(F)c5F)c4)c3)nc12 [TCMDC-133227] | -33.06%
22 | COc1ccc2c(c1C1CCN(CCCCNC(=O)c3ccc(-c4ccc(Cl)cn4)cc3)CC1)CCCC2 [TCMDC-138576] | -10.77%
23 | COc1ccc2nccc([C@@H](O)CN3CCC(NCc4cc5oc(=O)[nH]c5cc4F)CC3)c2c1 [TCMDC-141140] | 3.08%
24 | CC1N=C(N)N=C(N)N1OCc1cccc2ccccc12 (stereo not drawn) [TCMDC-131595] | 37.89%
25 | COc1ccc(C2CC(=O)C3=C(C2)NC(C)=C(C(=O)OC(C)C)C3c2ccc(O)cc2)cc1OC (stereo not shown) [TCMDC-125633] | 43.1%
26 | COCCn1c(-c2nc(-c3ccc(F)cc3)cnc2N)nc2ccccc21 [TCMDC-138875] | 21.39%

Row | Compound | % Inhibition
27 | CNC(=O)c1cnc(Nc2ccc(N3CCN(C)CC3)cc2)nc1Nc1cccc(OC(C)C)c1 [TCMDC-141384] | -23.05%
28 | Cc1[nH]c(C)c(-c2ccc(-c3ccccc3Cl)nc2)c(=O)c1Cl [TCMDC-136303] | 74.15%
29 | COc1cc(CCNC(=O)Cc2ccc3ccccc3c2)ccc1OCc1ccccc1 [TCMDC-137227] | 57.44%
30 | COc1ccc(OCCCN2CCN(CC(c3ccc(F)cc3)N3CCN(C(C)C)CC3)CC2)c2ccccc12 (stereo not drawn) [TCMDC-135639] | 74.93%
31 | O=C(Nc1ccc(Cl)cc1)N[C@H]1CCN(CCCCCNC(=O)C2CC2c2ccc(Cl)c(Cl)c2)C1 (stereo partly drawn) [TCMDC-136262] | 1.23%
32 | CCC(C)(C)c1ccc2nc(N)nc(N)c2c1C [TCMDC-137829] | -16.15%
33 | CN1CCC(C(=O)Nc2ccc(-c3cccc(-c4nc5ccc(F)cc5[nH]4)c3)cc2)CC1 [TCMDC-132180] | 28.01%
34 | N#Cc1cccc(C(=O)Nc2cccc(-c3cccc(CN4CCNCC4)c3)c2)c1 [TCMDC-132660] | 26.75%
35 | CCCc1c(C(=O)NC2CCC(CN3CCC(c4c[nH]c5ccccc45)CC3)CC2)cnn1-c1ccc(Cl)cc1 (stereo not shown) [TCMDC-140261] | 29.96%
36 | Cc1sc(C)c(CNCCCNc2cc(=O)c3ccccc3[nH]2)c1Br [TCMDC-140765] | -54.98%
37 | COc1cc2nc(N(C)C)nc(Nc3ccc4c(cnn4Cc4ccccc4)c3)c2cc1OC [TCMDC-138082] | 11.6%
38 | O=c1ccc(CNc2nc(NCCc3ccccc3)nc3ccc(Cl)cc23)c[nH]1 [TCMDC-136489] | 35.37%
39 | O=c1cc(NCCCNCc2cccc3c2OC(F)(F)O3)[nH]c2ccccc12 [TCMDC-139425] | -37.26%
40 | COc1ccc(NC(C)C(=O)Nc2ccc(Br)cc2)cc1S(=O)(=O)N1CCCCC1 (stereo not shown) [TCMDC-125032] | -25.53%
41 | COc1ccc(CCN(C)CCOc2ccc(NC(=O)c3cc(SC)cc4c(=O)c5ccccc5[nH]c34)cc2)cc1OC [TCMDC-131957] | 24.55%
42 | COc1ccc(COc2cc(NCCCN)nc3ccccc23)cc1 [TCMDC-139286] | 99.04%
43 | Clc1ccc2c(NCc3ccc4c(c3)OCO4)ccnc2c1 [TCMDC-125106] | -11.41%
44 | COc1cc(CN2CCC(N3CCc4cc(NC(=O)c5cc(C)on5)ccc43)C2)ccc1F (stereo not shown) [TCMDC-135084] | -32.41%
45 | COc1ccc(OC)c(Cc2cnc3nc(N)[nH]c(=O)c3c2C)c1 [TCMDC-138103] | 16.49%
46 | Cc1ccc2c(-c3ccc([N+](=O)[O-])o3)cc(C)nc2c1 [TCMDC-131568] | 5.138%
47 | CCOC(=O)CNC(=O)c1cc(=O)c2ccccc2o1 [TCMDC-131778] | 11.83%
48 | COC(=O)C(=O)c1c(-c2ccccc2)c(-c2ccc(OC)c(OC)c2)c2c3cc(OC)c(OC)cc3ccn12 [TCMDC-125088] | 26.26%
49 | O=S1(=O)C=C(c2ccccc2)CC1 [TCMDC-125863] | -1.513%
50 | NC(=O)c1cccc(C(=O)Nc2ccc(-c3cccc(-c4nc5ccc(C(F)(F)F)cc5[nH]4)c3)cc2)c1 [TCMDC-132200] | -70.46%
51 | FC(F)(F)c1ccc2nc(-c3cccc(-c4ccc(CNCCc5ccncc5)cc4)c3)[nH]c2c1 [TCMDC-132845] | -28.78%
52 | CC(=O)Nc1ccc([N+](=O)[O-])c2c(Br)cccc12 [TCMDC-125386] | -53.09%

Row | Compound | % Inhibition
53 | O=C(Nc1ccccc1)N(Cc1ccc(-c2ccc(CNC3CCCC3)cc2)cc1)C1CCN(Cc2ccccc2)CC1 [TCMDC-140602] | 100.4%
54 | COc1ccc(C(=O)N[C@@H](CC(C)C)C(=O)NC2CC[C@@H](C)N(C(=O)Nc3ccc(Cl)cc3)CC2=O)cc1OCCN1CCOCC1 (stereo partly shown) [TCMDC-134276] | -74.97%
55 | COc1cc(Cc2cnc(N)nc2N)ccc1OCc1ccc(-c2csnn2)cc1 [TCMDC-138683] | -3.694%
56 | CC(C)(C)c1cc(C(=O)N2CCN(c3nccnc3C#N)CC2)n(Cc2ccccc2)n1 [TCMDC-134141] | -3.89%
57 | COc1ccccc1COc1c(C)nc(N)nc1N [TCMDC-131356] | -14.22%
58 | O=C(Cc1ccccc1)NC(CCN1CCC(N(C2CC2)S(=O)(=O)c2cccc(C(F)(F)F)c2)CC1)c1ccc(Cl)c(Cl)c1 (stereo not shown) [TCMDC-141710] | 20.7%
59 | O=C(/C=C/c1ccc(Cl)c(Cl)c1)NCCCCCN1CCC(NC(=O)NCCc2ccccc2)CC1 [TCMDC-135707] | -32.39%
60 | O=C1C[C@@H]([S+]([O-])Cc2nccs2)N1CCOCCCCCCc1ccc(Cl)cc1 (stereo partly shown) [TCMDC-139269] | 27.24%
61 | CCN(CC)c1ccc(C(c2ccc(N(CC)CC)cc2)c2cccc([N+](=O)[O-])c2)cc1 [TCMDC-131244] | -3.754%
62 | COc1ccc2nc3cc(Cl)ccc3c(NCCCO)c2c1 [TCMDC-124144] | 20.12%
63 | O=c1cc(NCCCNCc2ccc(C(F)(F)F)cc2F)[nH]c2ccccc12 [TCMDC-139427] | 7.285%
64 | COCCNCc1cccc(-c2ccccc2CN(C(=O)c2ccc3c(c2)OCO3)c2ccc(OC)cc2)c1 [TCMDC-140571] | 88.17%
65 | O=C(Nc1ccc(-c2nc3ccccc3[nH]2)cc1)c1ccc(-c2cccc([N+](=O)[O-])c2)o1 [TCMDC-125805] | -5.454%
66 | Cc1ccc(NC(=O)N2CCC(n3c(-c4ccccc4)nc4cccnc43)CC2)cc1F [TCMDC-124742] | 24.56%
67 | CC1CCCC(Nc2noc(-c3sccc3Br)n2)C1 (stereo not shown) [TCMDC-134184] | -4.566%
68 | CC(=O)Nc1ccc(CN2CCC(NC(=O)c3cc(-c4ccc(N(C)C)cc4)cs3)C2)cc1 (stereo not shown) [TCMDC-134477] | 92.99%
69 | NCC1CCCN1Cc1ccc(-c2ccc(-c3nc4cc(C(F)(F)F)ccc4[nH]3)s2)cc1.O=C(O)C(F)(F)F (stereo not shown) [TCMDC-133000] | 16.97%
70 | CC(C)(C)c1nn(-c2ccc(Cl)cc2)c2[nH]c(=O)c(CNCc3cccs3)cc12 [TCMDC-123908] | 55.18%
71 | Cc1ccc(Cn2ncc(N3CCCNCC3)c(Cl)c2=O)cc1NC(=O)Nc1ccc(-c2ccccc2)cc1 [TCMDC-141924] | 99.19%
72 | COc1c(C2CCN(CCCCNC(=O)c3oc(-c4ccc(Cl)cc4)cc3CO)CC2)ccc2c1CCCC2 [TCMDC-134829] | -10.73%
73 | COCC(C)n1c(C)cc(C(=O)CSc2nnc(Nc3ccccc3)s2)c1C (stereo not shown) [TCMDC-123611] | 2.084%
74 | O=C(Nc1cccc(-c2cccc(-c3nc4ccc(C(F)(F)F)cc4[nH]3)c2)c1)c1cccnc1 [TCMDC-136925] | -23.9%
75 | O=[N+]([O-])c1cccc(CNC2CCN(Cc3ccc4ccccc4c3)CC2)c1 [TCMDC-141202] | 96.08%
76 | N#Cc1ccc2c(c1)CCN(CCC1CCC(NC(=O)Nc3ccnc4ccccc34)CC1)C2 (stereo not shown) [TCMDC-139289] | -21.63%
